Test results: PubChem BioAssay
Active and inactive are the calls of the source.

Experiments:
[1] = compounds binding Alexa647 anti-His antibody – biochemical, small-molecule microarray, 635 nm fluorescence, artefact control for SMM control protein annotation, primary screen (AID 1128); details: higher = more signal;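 also: score merges feature fluorescence with signal-to-noise for each printed compound spot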
[2] = system: Human papillomavirus type 1a E7 protein (residues 1-88); experiment: HPV1a E7 small-molecule binders, primary screen, biochemical, small-molecule microarray, residues 1-88, 635 nm (AID 1129); details: small-molecule microarray binding, fluorescence 635 nm; higher = more signal
[3] = molecular target: Focal adhesion kinase 1 (Homo sapiens) (UniProt Q05397); experiment: PTK2 protein binding on printed compound slides – biochemical, small-molecule microarray, 635/667 nm fluorescence, BSA, DTT, primary screen (AID 1130); details: 635 nm fluorescence, higher = more signal;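 also: composite of spot emission at 667 nm and signal to noise over triplicate slides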
[4] = system: Fibrinogen (Alexa647-labelled); experiment: Alexa647-fibrinogen binding to printed small molecules – biochemical, small-molecule microarray, 635/667 nm fluorescence, artefact control for SMM control-protein annotation, profiling panel (AID 1131); details: fibrinogen-A647 binding fluorescence, higher = more signal;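 also: z-score merges 667 nm fluorescence with per-spot signal-to-noise over triplicate slides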
[5] = molecular target: Follistatin (Homo sapiens) (UniProt P19883); experiment: FST protein binding to printed compounds – biochemical, small-molecule microarray, 635/667 nm fluorescence, primary screen (AID 1132); details: 635 nm fluorescence, higher = more signal
[6] = molecular target: Fibroblast growth factor 2 (Homo sapiens) (UniProt P09038); experiment: basic fibroblast growth factor binding to printed compounds – biochemical, small-molecule microarray, 635/667 nm fluorescence, primary screen (AID 1133); details: FGF2, fluorescence 635/667, higher = more signal
[7] = JC-1 mitochondrial potential readout, lung cancer cells – cell-based, A549, JC-1 fluorescence, basal, 24 h, 100 nL, profiling panel (AID 1138); details: higher = more signal;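 also: A549 lung adenocarcinoma cells under basal conditions with no added stimulus; test concentration not given here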
[8] = system: Lefty1; experiment: Lefty1 protein binding to printed compounds – biochemical, small-molecule microarray, 635/667 nm fluorescence, primary screen (AID 1139); details: fluorescence 635/667, higher = more signal
[9] = system: wheat germ agglutinin (Triticum aestivum), Alexa647-labelled; experiment: Alexa647-WGA lectin binding to printed small molecules – biochemical, small-molecule microarray, 635/667 nm fluorescence, artefact control for SMM control-protein annotation, profiling panel (AID 1140); details: WGA-A647 binding, 635 nm fluorescence, higher = more signal;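 also: score merges 667 nm feature emission with signal to noise over triplicate slides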
[10] = molecular target: Luciferin 4-monooxygenase (Photinus pyralis) (UniProt P08659); experiment: inhibition of purified Photinus pyralis luciferase – biochemical, luminescence, purified enzyme, 2006 set, primary screen (AID 1141); details: purified firefly luciferase, SteadyGlo luminescence, 30 min; higher = more signal, called active from +8 up or from −8 down;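 also: cell-free assay with purified firefly luciferase at 100 ng per well in PBS; test concentration not given here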
Chain of Luciferin 4-monooxygenase (Photinus pyralis) (P08659 whole entry, looked up): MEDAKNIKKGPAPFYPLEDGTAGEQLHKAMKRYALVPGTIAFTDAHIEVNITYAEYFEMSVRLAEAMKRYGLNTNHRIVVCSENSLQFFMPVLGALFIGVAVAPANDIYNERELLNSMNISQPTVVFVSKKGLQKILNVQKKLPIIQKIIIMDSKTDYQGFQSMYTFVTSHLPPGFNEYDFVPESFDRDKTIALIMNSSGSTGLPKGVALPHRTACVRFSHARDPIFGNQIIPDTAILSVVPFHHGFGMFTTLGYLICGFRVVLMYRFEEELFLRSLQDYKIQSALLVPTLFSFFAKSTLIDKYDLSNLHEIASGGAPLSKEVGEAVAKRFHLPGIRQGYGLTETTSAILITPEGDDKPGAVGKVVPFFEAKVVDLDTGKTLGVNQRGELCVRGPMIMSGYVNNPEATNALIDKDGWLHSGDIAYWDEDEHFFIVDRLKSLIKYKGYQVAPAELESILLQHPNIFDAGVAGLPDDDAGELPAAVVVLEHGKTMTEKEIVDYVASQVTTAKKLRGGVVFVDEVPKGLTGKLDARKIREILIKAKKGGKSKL

Chain of Fibroblast growth factor 2 (Homo sapiens) (P09038 whole entry, looked up): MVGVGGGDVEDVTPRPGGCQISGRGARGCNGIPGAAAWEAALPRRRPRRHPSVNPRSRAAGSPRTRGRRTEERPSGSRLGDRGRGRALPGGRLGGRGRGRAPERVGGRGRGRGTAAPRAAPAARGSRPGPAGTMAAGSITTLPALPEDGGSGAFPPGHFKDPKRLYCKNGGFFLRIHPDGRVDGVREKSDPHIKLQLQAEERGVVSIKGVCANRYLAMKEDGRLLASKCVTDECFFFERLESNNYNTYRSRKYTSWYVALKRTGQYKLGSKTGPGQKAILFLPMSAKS
Chain of Follistatin (Homo sapiens) (P19883 whole entry, looked up): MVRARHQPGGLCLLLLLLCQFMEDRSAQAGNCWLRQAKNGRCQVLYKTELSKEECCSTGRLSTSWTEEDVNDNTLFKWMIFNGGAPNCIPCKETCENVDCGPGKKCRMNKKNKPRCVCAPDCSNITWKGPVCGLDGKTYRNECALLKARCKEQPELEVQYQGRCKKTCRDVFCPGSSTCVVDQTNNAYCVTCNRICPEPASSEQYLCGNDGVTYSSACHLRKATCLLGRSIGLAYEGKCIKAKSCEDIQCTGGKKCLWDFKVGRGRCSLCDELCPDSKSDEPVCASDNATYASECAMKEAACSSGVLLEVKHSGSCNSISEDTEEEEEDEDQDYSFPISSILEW
Chain of Focal adhesion kinase 1 (Homo sapiens) (Q05397 whole entry, looked up): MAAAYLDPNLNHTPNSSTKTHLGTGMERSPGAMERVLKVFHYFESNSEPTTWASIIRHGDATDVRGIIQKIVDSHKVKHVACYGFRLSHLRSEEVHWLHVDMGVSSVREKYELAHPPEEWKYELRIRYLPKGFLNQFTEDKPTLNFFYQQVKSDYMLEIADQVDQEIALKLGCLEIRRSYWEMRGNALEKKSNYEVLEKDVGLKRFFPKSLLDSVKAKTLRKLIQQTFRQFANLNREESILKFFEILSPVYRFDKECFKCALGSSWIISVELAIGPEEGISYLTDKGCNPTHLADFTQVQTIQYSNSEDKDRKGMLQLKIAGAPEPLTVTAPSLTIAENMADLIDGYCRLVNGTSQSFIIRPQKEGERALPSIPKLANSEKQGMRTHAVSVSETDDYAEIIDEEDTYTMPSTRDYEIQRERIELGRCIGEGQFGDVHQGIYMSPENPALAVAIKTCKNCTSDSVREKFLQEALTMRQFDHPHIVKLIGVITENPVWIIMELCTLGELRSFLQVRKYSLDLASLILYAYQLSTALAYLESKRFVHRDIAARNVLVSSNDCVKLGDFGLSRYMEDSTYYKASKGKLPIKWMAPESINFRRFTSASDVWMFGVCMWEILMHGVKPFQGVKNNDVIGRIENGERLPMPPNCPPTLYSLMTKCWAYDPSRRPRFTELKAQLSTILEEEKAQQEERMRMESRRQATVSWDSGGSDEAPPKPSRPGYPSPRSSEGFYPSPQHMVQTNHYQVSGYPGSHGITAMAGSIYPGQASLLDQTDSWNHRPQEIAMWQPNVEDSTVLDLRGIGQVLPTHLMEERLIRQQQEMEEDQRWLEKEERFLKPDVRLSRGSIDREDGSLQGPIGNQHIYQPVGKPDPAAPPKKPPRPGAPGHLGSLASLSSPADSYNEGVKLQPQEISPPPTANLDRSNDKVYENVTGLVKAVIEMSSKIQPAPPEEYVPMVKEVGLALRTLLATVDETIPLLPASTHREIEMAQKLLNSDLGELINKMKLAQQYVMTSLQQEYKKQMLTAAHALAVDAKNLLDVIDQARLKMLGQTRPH

Structure (SMILES)	composite z-score [1]	composite z-score [2]	composite z-score [3]	composite z-score [4]	composite z-score [5]	composite z-score [6]	z-score [7]	composite z-score [8]	composite z-score [9]	z-score [10]
C[N+](C)(C)CCCCCCNC(=O)[C@@H]1C[C@@H]2C(=O)NCC(=O)N2[C@@H]1c1ccc(O)cc1	0.946	1.05	-0.0272	0.49	1.41	1.31	-0.779	1.53	0.01	0.584 (inactive)
CC(C)CNC(=O)[C@@]1(c2ccc([N+](=O)[O-])cc2)CC(=O)N(C(C)C)[C@@H]1c1ccc(CO)cc1	0.217	-0.467	-0.362	-1.2	0.272	-1.25	-0.0836	-0.455	0.486	1.18 (inactive)
C=CCOC(=O)[C@@H]1[C@H]2C(=O)O[C@H](c3ccccc3)[C@H](c3ccccc3)N2[C@H](c2ccc(OCCOC(=O)[C@@H]3C[C@@H]4C(=O)N[C@@H](CCCCNC(C)=O)C(=O)N4[C@@H]3c3ccc(O)cc3)cc2)[C@@]12C(=O)Nc1ccc(I)cc12	1.73	1.21	0.478	0.207	1.41	1.62	-1.37	1.37	0.412	-0.576 (inactive)
O=C1O[C@H](c2ccccc2)[C@H](c2ccccc2)N2[C@H]1[C@@H](C(=O)NC[C@H](O)c1ccccc1)[C@]1(C(=O)Nc3ccccc31)[C@H]2c1ccccc1OCCO	2.24	1.22	0.271	0.916	0.455	0.538	-0.789	0.799	0.356	-11 (active)
O=C1CSC(c2cccc([N+](=O)[O-])c2)N1c1ccccc1 (stereo not given)	0.317	0.494	-0.0119	0.667	0.244	0.481	0.774	0.257	-0.0002	0.174 (inactive)
COCCCNC(=O)[C@@]1(Cc2ccccc2)COC(c2ccc(OCCCO)cc2)=N1	2.66	1.21	0.953	1	0.645	0.986	0.814	-1.07	0.509	0.272 (inactive)
COC(=O)[C@@]1(Cc2ccccc2)[C@H]2c3cc(C(=O)N(C)C)n(Cc4ccccn4)c3C[C@H]2CN1C(=O)c1ccccc1	1.54	0.827	1.56	1.04	-0.226	-0.389	-0.128	-0.225	0.88	1.56 (inactive)
COC(=O)[C@@]1(Cc2ccccc2)[C@H]2c3cc(C(=O)N4CCCC4)n(CCO)c3C[C@H]2CN1C(=O)c1ccccc1	0.931	0.992	0.747	0.488	0.961	0.0586	0.841	-0.493	1.12	0.891 (inactive)
COC(=O)[C@@]1(Cc2ccccc2)[C@H]2c3cc(C(=O)N(C)C)n(Cc4ccc(O)c(OC)c4)c3C[C@H]2CN1C(=O)c1ccccc1	2.42	1.11	1.12	0.418	0.465	-0.875	-1.29	-0.239	-0.0465	1.19 (inactive)
CC(C)C[C@@H]1NC(=O)[C@@H]2C[C@H](C(=O)NCCCC[N+](C)(C)C)[C@H](c3cccc(OCCO)c3)N2C1=O	2.63	0.235	-0.584	-0.173	1.45	1.38	-0.69	1.47	-0.445	-0.45 (inactive)
Cc1ccc(F)cc1S(=O)(=O)N[C@@H]1CCN(C(=O)c2ccc(OC(C)C)cc2)C1	1.42	1.16	0.485	0.371	0.485	1.24	0.946	0.913	0.557	-0.457 (inactive)
O=C1N(CCS(=O)(=O)c2ccccc2)Cc2ccccc2C[C@@]12COC(c1ccc(OCCCO)cc1)=N2	2.25	1.26	1.04	0.841	1.4	0.962	0.367	0.619	1.15	-0.966 (inactive)
COC(=O)C(CC#Cc1ccc2c(c1)[C@]1(C(=O)N2)[C@H](c2ccc(OCCO)cc2)N2[C@H](c3ccccc3)[C@H](c3ccccc3)OC(=O)[C@H]2[C@@H]1C(=O)O)C(=O)OC	3.08	1.19	1.38	0.915	0.915	0.228	0.161	0.861	1.1	-3.07 (inactive)
COCCOC(=O)N1C(=O)[C@@]2(c3cc(C#CCNC(N)=O)ccc31)[C@H](c1ccc(OCCO)cc1)N1[C@H](c3ccccc3)[C@H](c3ccccc3)OC(=O)[C@H]1[C@@H]2C(=O)N1CCN(c2ncccn2)CC1	0.122	1.09	1.58	0.72	1.41	1.24	-1.57	0.411	0.447	-1.23 (inactive)
O=C(N1CCOCC1)[C@@]1(CCS(=O)(=O)c2ccccc2)COC(c2ccc(OCCCO)cc2)=N1	0.436	1.18	0.307	-0.71	-0.176	0.974	-0.336	-1.32	-0.204	0.735 (inactive)
COCCOC(=O)N1C(=O)[C@@]2(c3cc(C#Cc4ccc(OC)cc4)ccc31)[C@H](C(N)=O)[C@H]1C(=O)O[C@H](c3ccccc3)[C@H](c3ccccc3)N1[C@@H]2c1ccc(OCCO)cc1	1.71	1.21	0.398	0.898	1.28	1.55	-1.96	0.997	0.695	-0.297 (inactive)

Structure (SMILES)	composite z-score [1]	composite z-score [2]	composite z-score [3]	composite z-score [4]	composite z-score [5]	composite z-score [6]	z-score [7]	composite z-score [8]	composite z-score [9]	z-score [10]
NC(=O)NCC#Cc1ccc2c(c1)[C@]1(C(=O)N2)[C@H](c2ccc(OCCO)cc2)N2[C@H](c3ccccc3)[C@H](c3ccccc3)OC(=O)[C@H]2[C@@H]1C(=O)N1CCCCCCC1	0.418	1.18	1.08	0.41	1.39	1.15	-1	1.64	1.44	-0.254 (inactive)
COc1cc2c(cc1OC)CN(C(=O)[C@@H]1[C@H]3C(=O)O[C@H](c4ccccc4)[C@H](c4ccccc4)N3[C@H](c3ccc(OCCO)cc3)[C@@]13C(=O)Nc1ccc(C#CCCO)cc13)CC2	1.23	1.23	0.237	0.956	1.36	0.999	-1.37	1.08	1.27	-0.418 (inactive)
C=C(C)[C@@H]1CC=C(C(O)C2C=CC3C(=O)N(C4CCCCC4)C(=O)C3N2Nc2ccc(OC)cc2)CC1 (stereo not given in full)	0.736	1.21	0.589	1	1.17	0.723	0.677	0.606	0.46	-0.392 (inactive)
COCCOC(=O)N1C(=O)[C@@]2(c3cc(C#Cc4ccc(OC)cc4)ccc31)[C@H](C(=O)N1CCc3cc(OC)c(OC)cc3C1)[C@H]1C(=O)O[C@H](c3ccccc3)[C@H](c3ccccc3)N1[C@@H]2c1ccc(OCCO)cc1	0.839	1.13	0.5	0.195	1.19	1.3	-1.79	0.88	0.596	-1.23 (inactive)
CC(C)(C)N1CC=CC23O[C@@H]4C=CCCOC(=O)C4[C@H]2C(=O)N(CCCO)[C@@H]3C1=O (stereo not given in full)	-1.89	-1.75	-0.491	-1.66	-0.103	-0.464	-0.754	-0.292	-1.96	-0.0881 (inactive)
C=CCOC(=O)[C@H]1[C@@H]2C(=O)O[C@@H](c3ccccc3)[C@@H](c3ccccc3)N2[C@@H](c2ccc(OCCOC(=O)[C@H]3C[C@H]4C(=O)N[C@@H](CCCCN(C)C)C(=O)N4[C@H]3c3ccc(O)cc3)cc2)[C@]12C(=O)Nc1ccccc12	-0.127	1.13	0.806	-0.104	1.43	1.59	-0.58	1.5	0.0515	-0.552 (inactive)
C[N+](C)(C)CCCCCCNC(=O)[C@H]1C[C@H]2C(=O)N3CCC[C@H]3C(=O)N2[C@H]1c1cccc(OCCO)c1	1.38	0.874	0.141	0.242	1.3	1.35	-1.05	1.64	-0.0285	0.126 (inactive)
C=C(COC)/C(=C/C[C@@H](OC(=O)c1ccncc1)c1cccc(OCCO)c1)c1cc(C(=O)OC)ccc1OC	0.0301	0.942	-0.0044	0.199	1.42	2	1.28	1.63	0.181	-1.11 (inactive)
COCCOC(=O)N1C(=O)[C@@]2(c3cc(C#Cc4ccc(OC)cc4)ccc31)[C@H](C(=O)N1CCc3cc(OC)c(OC)cc3C1)[C@H]1C(=O)O[C@H](c3ccccc3)[C@H](c3ccccc3)N1[C@@H]2c1ccc(O)cc1	1.13	1.21	0.226	0.753	1.25	1.17	-0.406	0.606	0.659	-1.35 (inactive)
CC(C)C[C@H]1NC(=O)[C@H](C)NC(=O)[C@@]23C(=O)N[C@@H](Cc4ccccc4)C2[C@H](C)[C@@]2(C)O[C@H]2C3/C=C/C/C=C\CNC1=O (stereo not given in full)	0.528	-0.071	-0.0739	-1.65	0.321	-0.28	0.141	0.253	0.649	-0.8 (inactive)
CC(C)CNC(=O)[C@@]1(C)c2ccccc2C(=O)N(Cc2ccccc2)[C@H]1c1ccc(CO)cc1	-0.97	-0.955	-0.846	-1.84	-0.976	-1.27	-0.504	-2.25	-1.4	0.182 (inactive)
COc1cc(NN2C(C(O)c3ccc(I)cc3)C=CC3C(=O)N(C)C(=O)C32)cc(OC)c1OC (stereo not given)	2.61	0.351	1.2	-0.472	-0.0712	-0.893	0.223	-0.595	0.701	-0.977 (inactive)
Cc1ccc(S[C@]2(C(=O)NCC(C)C)CC(=O)N(C3CCCCC3)[C@@H]2c2ccc(CO)cc2I)cc1	0.464	1.17	0.558	0.166	0.0905	-0.284	1.28	0.0839	0.752	1.22 (inactive)
C=CC[C@@]1(C(=O)NCCN2CCOCC2)N=C(c2ccc(OCCCO)cc2)O[C@@H]1c1ccccc1	0.432	1.24	0.49	0.755	1.46	1.73	-0.185	1.55	0.978	-0.43 (inactive)
COCCOC(=O)N1C(=O)[C@@]2(c3cc(C#Cc4ccc(OC)cc4)ccc31)[C@H](c1ccc(OCCO)cc1)N1[C@H](c3ccccc3)[C@H](c3ccccc3)OC(=O)[C@H]1[C@@H]2C(N)=O	2.14	1.13	1.03	0.519	1.41	1.31	-1.28	1.39	1	-0.35 (inactive)
